# Legend:
# [1] = biological target: Dual specificity protein kinase CLK3 (Homo sapiens) (UniProt P49761); settings: at 1 µM;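 note: each value is the mean inhibition of CLK3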
# [2] = biological target: Dual specificity tyrosine-phosphorylation-regulated kinase 1A (Homo sapiens) (UniProt Q13627); settings: at 0.1 µM
# [3] = biological target: Dual specificity tyrosine-phosphorylation-regulated kinase 1A (Homo sapiens) (UniProt Q13627); settings: at 1 µM
# [4] = biological target: Dual specificity tyrosine-phosphorylation-regulated kinase 1B (Homo sapiens) (UniProt Q9Y463); settings: at 0.1 µM
# [5] = biological target: Dual specificity tyrosine-phosphorylation-regulated kinase 1B (Homo sapiens) (UniProt Q9Y463); settings: at 1 µM
# [6] = biological target: T1, Dual specificity tyrosine-phosphorylation-regulated kinase 2 (Homo sapiens) (UniProt Q92630); settings: at 0.1 µM
# T1 sequence (whole entry): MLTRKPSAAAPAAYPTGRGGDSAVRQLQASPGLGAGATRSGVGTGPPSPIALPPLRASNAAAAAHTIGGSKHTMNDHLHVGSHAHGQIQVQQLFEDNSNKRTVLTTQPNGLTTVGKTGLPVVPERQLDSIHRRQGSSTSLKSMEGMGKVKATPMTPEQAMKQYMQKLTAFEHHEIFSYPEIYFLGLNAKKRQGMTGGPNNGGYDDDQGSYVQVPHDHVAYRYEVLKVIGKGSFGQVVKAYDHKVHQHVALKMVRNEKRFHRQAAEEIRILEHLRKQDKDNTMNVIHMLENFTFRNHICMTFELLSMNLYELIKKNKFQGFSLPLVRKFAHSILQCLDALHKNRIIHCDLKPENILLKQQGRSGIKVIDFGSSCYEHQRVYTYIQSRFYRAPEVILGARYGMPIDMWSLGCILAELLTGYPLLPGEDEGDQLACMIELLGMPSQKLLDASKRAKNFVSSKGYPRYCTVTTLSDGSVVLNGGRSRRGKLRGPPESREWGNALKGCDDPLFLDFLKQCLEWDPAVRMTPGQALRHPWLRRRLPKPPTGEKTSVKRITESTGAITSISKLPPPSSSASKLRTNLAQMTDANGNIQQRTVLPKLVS
# [7] = biological target: T1, Dual specificity tyrosine-phosphorylation-regulated kinase 2 (Homo sapiens); settings: at 1 µM
# [8] = biological target: Glycogen synthase kinase-3 alpha (Homo sapiens) (UniProt P49840); settings: at 0.1 µM
# [9] = biological target: Glycogen synthase kinase-3 alpha (Homo sapiens) (UniProt P49840); settings: at 1 µM
# [10] = biological target: Glycogen synthase kinase-3 beta (Homo sapiens) (UniProt P49841); settings: at 0.1 µM
# [11] = biological target: Glycogen synthase kinase-3 beta (Homo sapiens) (UniProt P49841); settings: at 1 µM
# [12] = biological target: Homeodomain-interacting protein kinase 1 (Homo sapiens) (UniProt Q86Z02); settings: at 0.1 µM
# [13] = biological target: Homeodomain-interacting protein kinase 1 (Homo sapiens) (UniProt Q86Z02); settings: at 1 µM
# [14] = biological target: T2, Homeodomain-interacting protein kinase 4 (Homo sapiens) (UniProt Q8NE63); settings: at 0.1 µM
# T2 sequence (whole entry): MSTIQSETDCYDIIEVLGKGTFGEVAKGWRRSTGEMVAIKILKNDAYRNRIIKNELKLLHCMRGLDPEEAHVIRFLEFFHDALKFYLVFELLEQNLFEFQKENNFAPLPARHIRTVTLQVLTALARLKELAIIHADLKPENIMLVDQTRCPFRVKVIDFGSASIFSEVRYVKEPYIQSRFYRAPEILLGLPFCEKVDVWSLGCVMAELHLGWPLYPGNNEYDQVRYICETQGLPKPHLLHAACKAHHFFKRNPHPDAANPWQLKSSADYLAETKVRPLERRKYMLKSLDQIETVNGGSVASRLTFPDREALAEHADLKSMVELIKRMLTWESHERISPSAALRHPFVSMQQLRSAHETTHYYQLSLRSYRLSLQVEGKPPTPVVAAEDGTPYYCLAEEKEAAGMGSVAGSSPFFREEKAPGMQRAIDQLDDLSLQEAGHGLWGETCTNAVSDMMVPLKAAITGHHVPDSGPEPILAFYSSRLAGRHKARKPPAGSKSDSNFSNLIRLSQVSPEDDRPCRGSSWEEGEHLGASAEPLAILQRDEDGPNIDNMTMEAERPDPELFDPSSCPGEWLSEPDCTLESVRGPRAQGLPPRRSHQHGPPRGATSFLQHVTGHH
# [15] = biological target: T2, Homeodomain-interacting protein kinase 4 (Homo sapiens); settings: at 1 µM
# [16] = biological target: Mitogen-activated protein kinase 9 (Homo sapiens) (UniProt P45984); settings: at 0.1 µM
# [17] = biological target: Mitogen-activated protein kinase 9 (Homo sapiens) (UniProt P45984); settings: at 1 µM
# [18] = biological target: Mitogen-activated protein kinase 1 (Homo sapiens) (UniProt P28482); settings: at 0.1 µM
# [19] = biological target: Mitogen-activated protein kinase 1 (Homo sapiens) (UniProt P28482); settings: at 1 µM
# [20] = biological target: Mitogen-activated protein kinase 3 (Homo sapiens) (UniProt P27361); settings: at 0.1 µM;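 note: each value is a mean inhibition figure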
# Chain of Mitogen-activated protein kinase 3 (Homo sapiens) (P27361 whole entry): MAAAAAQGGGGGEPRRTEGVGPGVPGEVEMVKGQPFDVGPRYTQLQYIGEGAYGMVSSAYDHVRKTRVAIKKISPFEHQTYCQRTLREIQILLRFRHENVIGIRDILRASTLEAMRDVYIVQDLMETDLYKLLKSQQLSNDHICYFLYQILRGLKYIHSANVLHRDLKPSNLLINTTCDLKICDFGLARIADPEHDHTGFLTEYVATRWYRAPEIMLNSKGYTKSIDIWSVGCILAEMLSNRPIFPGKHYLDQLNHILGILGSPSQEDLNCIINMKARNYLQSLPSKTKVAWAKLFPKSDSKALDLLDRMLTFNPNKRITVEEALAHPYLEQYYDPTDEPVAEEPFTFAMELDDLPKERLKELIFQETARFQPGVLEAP
# Chain of Glycogen synthase kinase-3 alpha (Homo sapiens) (P49840 2-483 limits assumed): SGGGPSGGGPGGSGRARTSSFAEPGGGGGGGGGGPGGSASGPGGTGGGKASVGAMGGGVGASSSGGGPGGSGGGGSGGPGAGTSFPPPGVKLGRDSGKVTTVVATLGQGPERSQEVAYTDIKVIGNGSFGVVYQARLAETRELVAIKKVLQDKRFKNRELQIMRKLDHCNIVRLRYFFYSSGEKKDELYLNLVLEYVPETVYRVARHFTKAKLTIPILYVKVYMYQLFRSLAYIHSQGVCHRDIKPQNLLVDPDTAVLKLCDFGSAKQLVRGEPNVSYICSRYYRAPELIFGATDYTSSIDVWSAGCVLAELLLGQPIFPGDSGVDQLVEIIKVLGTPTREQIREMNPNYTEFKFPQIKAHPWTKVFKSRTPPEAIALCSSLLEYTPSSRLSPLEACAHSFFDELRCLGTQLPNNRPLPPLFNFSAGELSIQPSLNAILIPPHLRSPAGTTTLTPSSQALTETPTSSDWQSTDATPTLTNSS
# Chain of Dual specificity tyrosine-phosphorylation-regulated kinase 1B (Homo sapiens) (Q9Y463 whole entry, looked up): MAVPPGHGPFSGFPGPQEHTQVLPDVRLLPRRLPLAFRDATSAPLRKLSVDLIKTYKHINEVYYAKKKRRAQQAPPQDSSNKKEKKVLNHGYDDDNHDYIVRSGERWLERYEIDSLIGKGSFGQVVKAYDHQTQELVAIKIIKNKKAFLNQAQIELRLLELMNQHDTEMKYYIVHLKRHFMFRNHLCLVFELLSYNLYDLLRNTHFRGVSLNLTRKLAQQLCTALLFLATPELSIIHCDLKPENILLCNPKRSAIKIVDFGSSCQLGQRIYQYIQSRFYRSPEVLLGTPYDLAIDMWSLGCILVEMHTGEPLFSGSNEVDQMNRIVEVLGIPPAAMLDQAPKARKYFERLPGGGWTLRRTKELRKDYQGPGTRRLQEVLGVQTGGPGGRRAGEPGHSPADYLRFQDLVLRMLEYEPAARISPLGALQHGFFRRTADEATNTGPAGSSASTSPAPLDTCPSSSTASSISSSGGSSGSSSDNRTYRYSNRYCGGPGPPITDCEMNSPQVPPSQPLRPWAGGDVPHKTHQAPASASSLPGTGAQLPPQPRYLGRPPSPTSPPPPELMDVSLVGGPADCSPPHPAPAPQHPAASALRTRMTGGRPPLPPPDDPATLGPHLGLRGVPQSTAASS
# Chain of Dual specificity protein kinase CLK3 (Homo sapiens) (P49761 whole entry, looked up): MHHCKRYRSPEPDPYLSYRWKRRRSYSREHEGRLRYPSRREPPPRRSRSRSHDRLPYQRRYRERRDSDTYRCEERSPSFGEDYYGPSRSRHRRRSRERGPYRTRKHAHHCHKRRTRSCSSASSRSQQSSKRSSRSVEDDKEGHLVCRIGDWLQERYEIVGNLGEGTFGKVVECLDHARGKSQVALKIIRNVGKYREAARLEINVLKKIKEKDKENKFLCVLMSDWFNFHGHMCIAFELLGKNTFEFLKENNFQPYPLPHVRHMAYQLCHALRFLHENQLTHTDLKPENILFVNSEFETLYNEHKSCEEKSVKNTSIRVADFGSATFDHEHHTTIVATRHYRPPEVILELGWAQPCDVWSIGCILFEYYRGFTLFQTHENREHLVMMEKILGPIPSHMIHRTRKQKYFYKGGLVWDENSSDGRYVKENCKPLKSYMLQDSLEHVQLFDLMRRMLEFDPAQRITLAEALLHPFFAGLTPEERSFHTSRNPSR
# Chain of Mitogen-activated protein kinase 1 (Homo sapiens) (P28482 whole entry): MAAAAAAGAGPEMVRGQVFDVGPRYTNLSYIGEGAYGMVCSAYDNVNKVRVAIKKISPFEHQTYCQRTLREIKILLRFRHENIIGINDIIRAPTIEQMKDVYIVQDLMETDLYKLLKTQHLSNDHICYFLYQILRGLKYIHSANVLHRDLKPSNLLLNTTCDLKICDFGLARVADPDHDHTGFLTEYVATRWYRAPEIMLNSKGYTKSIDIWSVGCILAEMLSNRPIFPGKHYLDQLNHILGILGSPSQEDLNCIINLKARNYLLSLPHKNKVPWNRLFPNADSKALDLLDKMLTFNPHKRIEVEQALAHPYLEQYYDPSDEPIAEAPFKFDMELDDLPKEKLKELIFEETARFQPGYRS
# Chain of Glycogen synthase kinase-3 beta (Homo sapiens) (P49841 whole entry, looked up): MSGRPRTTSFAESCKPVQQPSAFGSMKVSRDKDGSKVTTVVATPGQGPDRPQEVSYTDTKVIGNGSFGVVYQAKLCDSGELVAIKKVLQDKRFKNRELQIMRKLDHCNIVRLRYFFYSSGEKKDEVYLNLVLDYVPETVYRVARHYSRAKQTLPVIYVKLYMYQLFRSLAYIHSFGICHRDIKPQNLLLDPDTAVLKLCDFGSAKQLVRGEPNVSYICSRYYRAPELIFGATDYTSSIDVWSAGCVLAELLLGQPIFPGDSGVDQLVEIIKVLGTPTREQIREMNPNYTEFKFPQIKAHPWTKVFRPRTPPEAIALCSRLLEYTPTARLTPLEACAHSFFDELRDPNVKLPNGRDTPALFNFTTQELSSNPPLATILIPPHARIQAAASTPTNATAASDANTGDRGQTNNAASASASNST
# Chain of Homeodomain-interacting protein kinase 1 (Homo sapiens) (Q86Z02 whole entry, looked up): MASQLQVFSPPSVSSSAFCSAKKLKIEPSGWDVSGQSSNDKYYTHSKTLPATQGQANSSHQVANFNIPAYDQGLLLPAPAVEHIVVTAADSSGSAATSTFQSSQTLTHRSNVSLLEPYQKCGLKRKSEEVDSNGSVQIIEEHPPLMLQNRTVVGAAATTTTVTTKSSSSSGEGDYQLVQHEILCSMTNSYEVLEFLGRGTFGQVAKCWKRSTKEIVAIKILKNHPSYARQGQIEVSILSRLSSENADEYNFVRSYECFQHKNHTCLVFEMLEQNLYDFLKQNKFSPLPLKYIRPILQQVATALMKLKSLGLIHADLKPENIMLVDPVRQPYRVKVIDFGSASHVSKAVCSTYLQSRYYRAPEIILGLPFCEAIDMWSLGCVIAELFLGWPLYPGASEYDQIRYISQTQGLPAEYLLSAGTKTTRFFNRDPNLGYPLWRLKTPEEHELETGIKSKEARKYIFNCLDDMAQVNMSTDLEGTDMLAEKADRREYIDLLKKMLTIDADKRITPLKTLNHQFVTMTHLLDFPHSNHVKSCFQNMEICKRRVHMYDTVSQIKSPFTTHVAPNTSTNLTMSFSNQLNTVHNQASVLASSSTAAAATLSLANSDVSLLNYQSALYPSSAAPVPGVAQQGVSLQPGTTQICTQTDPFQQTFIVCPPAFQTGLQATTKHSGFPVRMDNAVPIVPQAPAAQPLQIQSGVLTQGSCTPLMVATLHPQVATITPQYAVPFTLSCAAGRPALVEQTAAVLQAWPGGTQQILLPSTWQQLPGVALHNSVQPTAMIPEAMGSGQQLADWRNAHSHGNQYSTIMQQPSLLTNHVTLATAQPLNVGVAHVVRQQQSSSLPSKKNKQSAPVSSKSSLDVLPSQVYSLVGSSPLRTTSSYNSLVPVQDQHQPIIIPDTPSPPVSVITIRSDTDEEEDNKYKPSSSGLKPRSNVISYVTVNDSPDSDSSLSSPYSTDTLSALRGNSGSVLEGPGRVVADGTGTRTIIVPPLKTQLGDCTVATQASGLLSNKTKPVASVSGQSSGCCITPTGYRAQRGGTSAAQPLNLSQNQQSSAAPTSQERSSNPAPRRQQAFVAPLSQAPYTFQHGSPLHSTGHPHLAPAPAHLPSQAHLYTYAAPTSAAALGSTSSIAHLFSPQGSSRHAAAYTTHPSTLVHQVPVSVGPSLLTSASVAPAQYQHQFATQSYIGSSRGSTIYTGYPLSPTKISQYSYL
# Chain of Mitogen-activated protein kinase 9 (Homo sapiens) (P45984 whole entry, looked up): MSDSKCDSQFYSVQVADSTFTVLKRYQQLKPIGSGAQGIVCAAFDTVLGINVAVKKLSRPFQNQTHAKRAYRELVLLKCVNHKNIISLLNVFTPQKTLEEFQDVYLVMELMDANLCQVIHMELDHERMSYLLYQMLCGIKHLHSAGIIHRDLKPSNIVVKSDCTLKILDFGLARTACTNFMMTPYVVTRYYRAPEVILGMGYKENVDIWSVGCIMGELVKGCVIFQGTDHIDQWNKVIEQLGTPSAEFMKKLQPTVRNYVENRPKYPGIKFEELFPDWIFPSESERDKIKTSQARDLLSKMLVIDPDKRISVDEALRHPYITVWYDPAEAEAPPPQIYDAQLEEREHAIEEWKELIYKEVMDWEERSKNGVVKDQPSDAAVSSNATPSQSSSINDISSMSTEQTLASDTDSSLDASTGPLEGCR
Compound,inhibition [1] [%],inhibition [2] [%],inhibition [3] [%],inhibition [4] [%],inhibition [5] [%],inhibition [6] [%],inhibition [7] [%],inhibition [8] [%],inhibition [9] [%],inhibition [10] [%],inhibition [11] [%],inhibition [12] [%],inhibition [13] [%],inhibition [14] [%],inhibition [15] [%],inhibition [16] [%],inhibition [17] [%],inhibition [18] [%],inhibition [19] [%],inhibition [20] [%]
Cc1ccc2c(-c3ccnc(Nc4ccccc4)n3)c(-c3ccc(F)cc3)nn2n1,1.61,0.7,5.42,1,3.35,3.2,2.94,9.81,44.8,22.4,66.7,-0.41,7.55,2.12,4.2,44,81.2,4.23,10.5,3.56
CCCN(CCS(C)(=O)=O)Cc1ccc(-c2ccc3ncnc(Nc4ccc(OCc5cccc(F)c5)c(Cl)c4)c3c2)o1,3.58,4.83,10.8,4.87,10.4,1.93,2.03,7.55,9.2,6.85,10.2,6.46,11.6,3.01,9.25,2.74,4.94,1.68,3.24,1.75
Fc1cccc(COc2ccc(Nc3ncnc4sc(-c5ccco5)cc34)cc2Cl)c1,0.86,3.24,4.83,-1.92,0.72,3.21,0.35,3.67,6.09,2.77,4.97,-0.44,5.88,2.99,5.88,1.05,0.94,5.22,5.78,2.39
c1cc(-c2cnn3nc(N4CCOCC4)ccc23)nc(NC2CC2)n1,8.62,7.48,40.4,6.08,35.8,5.57,32.8,4.47,26.4,2.95,18.2,3.36,29,4.39,20.6,5.03,26.1,1.45,7.25,4.13
CCn1c(-c2nonc2N)nc2cnc(Oc3cccc(NC(=O)c4ccc(N(C)C)cc4)c3)cc21,0.75,0.93,5.38,-0.45,4.48,1,2.79,8.94,46.6,6.2,41,-2.28,1.69,-1.11,3.8,2.94,3.41,1.18,3.77,1.53
CCn1c(-c2nonc2N)nc2ccccc21,2.22,1.62,14.6,1.02,7.36,2.66,5.28,3.32,24,3.21,17.4,1.47,4.99,1.45,4.14,3.53,2.53,1.93,3.93,3.48
COc1cc2ncn(-c3cc(OCc4ccccc4C(F)(F)F)c(C(=O)N(C)C)s3)c2cc1OC,0.45,0.01,0.74,0.5,0.22,-0.27,2.19,0.04,1.19,0.03,1.99,-1.93,-0.02,-0.52,2.66,1.07,2.1,-1.73,0.92,-0.18
